Experimental findings from PubChem BioAssay (NCATS) are described below.

Values joined by “and” are separate entries in the source; they are usually repeats but may differ in a detail not shown here. Identical values can stand only once. Inconclusive results are not listed. Values without a mark were called inactive. Active and inactive are the calls of the source. Unless noted, calls follow the shape of the dose curve; as a rule, active = well fitted curve in the direction sought with a large enough effect; inconclusive = small, poorly fitted or top-dose-only effect, or another doubt; inactive = no such curve, though single readings can be large; an effect the other way counts as inactive or inconclusive.

The target in test [1] is Cellular tumor antigen p53 (Homo sapiens) (UniProt P04637). In words: Primary qHTS for small molecule compounds that upregulate eGFP-tagged delta133p53alpha (in N-terminal) cells. (AID 2060322). Also: nearly all actives have a fitted effect of over 75% in size. Also: potency is read from the fitted curve at half-maximal effect.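 As to activation: series mostly up to about 56 µM; 0% = DMSO vehicle and 100% = reference activator.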 To be noted: NCI-H358 eGFP-delta133p53alpha fluorescence, 24 h; activation: stronger effect = higher value. The gist of the method: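 NCI-H358 cells pre-induced 24 h with 10 ng/ml doxycycline to express N-terminal eGFP-delta133p53alpha, then dosed 24 h at 37C without doxycycline; fixed, Hoechst-stained, GFP intensity by laser scanning cytometry, normalized to DMSO (0%) and 57.5 uM 5-azacytidine (100%).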
A general note: In qHTS, concentration-response curves come from the screen itself.

Test [2] has the same target. In words: Primary qHTS for small molecule compounds that upregulate eGFP-tagged delta133p53alpha (in C-terminal) cells. (AID 2060324).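 Also: 0% = DMSO wells and 100% = 57.5 µM 5-azacytidine.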 The essentials: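 NCI-H358 cells pre-induced 24 h with 100 ng/ml doxycycline to express delta133p53alpha-eGFP, then dosed in doxycycline-free medium for 24 h at 37C. Fixed, Hoechst-stained; GFP intensity by laser scanning cytometry, normalized to DMSO wells.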

For test [3], the target named is Aldehyde dehydrogenase, mitochondrial (Homo sapiens) (UniProt P05091). Nature of the test: qHTS for Inhibitors of the Aldehyde Dehydrogenase Family (ALDH2) Validation screens (AID 2061302; active = well fitted inhibition curve with a large enough effect; title and protocol of this record describe different tests;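 also: plate controls were DMSO vehicle for no effect and maximal DPI positive control response for full effect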).
The target is the same in test [4]. In words: qHTS for Inhibitors of the Aldehyde Dehydrogenase Family (ALDH2) Confirmatory screens (AID 2061303; active = well fitted inhibition curve with a large enough effect; title and protocol of this record describe different tests; also: % is scaled to controls: 0 for no effect and ±100 for the full control effect; nearly all actives have a fitted effect of over 45% in size).
Test [5] in a line: qHTS for Inhibitors of the Aldehyde Dehydrogenase Family (ALDH1A2, ALDH1A3, ALDH2, ALDH3A1) (AID 2061307). Also: % is scaled to controls: 0 for no effect and ±100 for the full control effect; nearly all actives have a fitted effect of over 50% in size.
Test [6] has as its target Retinaldehyde dehydrogenase 3 (Homo sapiens) (UniProt P47895). In words: qHTS for Inhibitors of the Aldehyde Dehydrogenase Family (ALDH1A3) Confirmatory screens (AID 2061311). Also: % is scaled to controls: 0 for no effect and ±100 for the full control effect; nearly all actives have a fitted effect of over 60% in size.
The target is the same in test [7]. In words: qHTS for Inhibitors of the Aldehyde Dehydrogenase Family (ALDH1A3) Validation screen (AID 2061312). Also: % is scaled to controls: 0 for no effect and ±100 for the full control effect; nearly all actives have a fitted effect of over 45% in size.
For test [8], the target named is Retinal dehydrogenase 2 (Homo sapiens) (UniProt O94788). In words: qHTS for Inhibitors of the Aldehyde Dehydrogenase Family (ALDH1A2) Confirmation screens (AID 2061314). Also: % is scaled to controls: 0 for no effect and ±100 for the full control effect; nearly all actives have a fitted effect of over 65% in size.
For test [9], the target named is Retinaldehyde dehydrogenase 3 (Homo sapiens) (UniProt P47895). In words: qHTS for Inhibitors of the Aldehyde Dehydrogenase Family (ALDH1A3) Primary screen (AID 2061315).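 Also: plate controls were DMSO vehicle for no effect and reference inhibitor for full effect.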
The target in test [10] is Aldehyde dehydrogenase 1A1 (Homo sapiens) (UniProt P00352). Nature of the test: qHTS for Inhibitors of the Aldehyde Dehydrogenase Family (ALDH1A1) Confirmatory screens (AID 2061316). Also: nearly all actives have a fitted effect of over 65% in size.
The target in test [11] is Aldehyde dehydrogenase, mitochondrial (Homo sapiens) (UniProt P05091). In words: qHTS for Inhibitors of the Aldehyde Dehydrogenase Family (ALDH2) Primary screen (AID 2061308).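 Also: plate controls were vehicle for no effect and reference inhibitor for full effect; nearly all actives have a fitted effect of over 55% in size.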

Sequence of Cellular tumor antigen p53 (Homo sapiens) (P04637 whole entry, looked up): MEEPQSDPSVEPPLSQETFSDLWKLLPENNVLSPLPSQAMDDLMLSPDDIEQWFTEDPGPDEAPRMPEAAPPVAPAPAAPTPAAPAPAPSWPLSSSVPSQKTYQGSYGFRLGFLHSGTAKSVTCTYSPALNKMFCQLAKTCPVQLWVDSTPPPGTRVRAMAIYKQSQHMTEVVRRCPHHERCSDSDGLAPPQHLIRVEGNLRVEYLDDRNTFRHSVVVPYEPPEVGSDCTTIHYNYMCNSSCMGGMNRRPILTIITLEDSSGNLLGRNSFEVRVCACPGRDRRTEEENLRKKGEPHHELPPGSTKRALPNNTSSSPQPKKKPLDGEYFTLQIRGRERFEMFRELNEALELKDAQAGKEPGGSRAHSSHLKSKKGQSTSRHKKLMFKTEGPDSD

Consider `Cc1cc2c(cc1Cl)N(C(=O)Nc1ccnc3ccccc13)CC2`, for which the activation in [1] is 4.1%. Further, the Potency entry in [2] and in [3] was “inactive” each time.

Regarding `COc1cc2c(cc1OC)-c1cc(=Nc3c(C)cc(C)cc3C)n(C)c(=O)n1CC2`, in test [1], the activation is -30.7%. For the same compound, the Potency entry in test [2] and in [3] was “inactive” throughout.

Turning to `COCCOc1cc2ncnc(Cl)c2cc1OCCOC`, in test [1], the activation was -22.2%. Besides, the Potency entry in test [2] and in test [3] was “inactive” throughout.

Consider `NC(Cc1cccc(-c2ccccc2CP(=O)(O)O)c1)C(=O)O` (stereo not drawn), for which the activation in test [1] is 5.19%. Also, the Potency entry in [2] and in test [3] was “inactive” throughout.

On to `CC(N)=NCCCC[C@@H](N)C(=O)O`, for which the activation in test [1] was -1.95%. In addition, the Potency result in test [2] and in test [3] was “inactive” each time.

Consider `N=C(N)SCCc1cnc[nH]1`, for which, in test [1], the activation is -28.5%. Further, the Potency result in test [2] and in test [3] was “inactive” in each case.

Regarding `Nc1ncnc2c1ncn2[C@@H]1O[C@H](COP(=O)(O)OP(=O)(O)OP(=O)(O)OP(=O)(O)OC[C@@H]2O[C@H](n3cnc4c(N)ncnc43)[C@@H](O)[C@H]2O)[C@@H](O)[C@H]1O`, the activation in test [1] was -42.2%. The Potency result in test [2] and in test [3] was “inactive” throughout.

With `CC(N)(Cc1ccc(O)c(O)c1)C(=O)O` (stereo not drawn), the activation in [1] was -16.9%. For the same compound, the Potency entry in test [2] and in test [3] was “inactive” each time.

Take `Cc1nc2n(c(=O)c1CCN1CCC(c3noc4cc(F)ccc34)CC1)CCCC2O` (stereo not drawn): the activation in [1] was 3.58%. The Potency result in test [2] and in test [3] was “inactive” each time.

In the case of `O=c1[nH]c(=O)c2nc3ccccc3nc2[nH]1`, the activation in [1] was -4.5%. For the same compound, the Potency result in test [2] and in [3] was “inactive” throughout.

With `NCCC1CCCC(CCN)N1` (stereo not drawn), in test [1], the activation is 10.3%. Moreover, the Potency result in [2] and in test [3] was “inactive” throughout.

On to `COc1ccc(NC(=O)c2ccc(-c3ccc(-c4noc(C)n4)cc3C)cc2)cc1N1CCN(C)CC1`, for which, in test [1], the activation is -47.1%. Besides, the Potency entry in test [2] and in test [3] was “inactive” each time.

As for `CCCCCCCCCCCCCCCCCCN(CCCCCCCCCCCCCCCCCC)CCCN(CCO)CCO`, the activation in [1] was -13.9%. In addition, the Potency entry in test [2] and in [3] was “inactive” each time.

Regarding `C[C@](Cc1ccc(O)c(O)c1)(NN)C(=O)O`, the activation in test [1] is -15.4%. Besides, the Potency result in test [2] and in test [3] was “inactive” throughout.

Consider `CC(=O)N[C@H](C(=O)O)C(C)(C)SN=O`, for which the activation in [1] was -54.1%. In addition, the Potency result in test [2] and in test [3] was “inactive” throughout.

Regarding `CNCC(O)c1ccc(O)c(O)c1` (stereo not drawn), in test [1], the activation was 7.34%. The Potency entry in [2] and in test [3] was “inactive” in each case.

For the compound `Oc1ccc(C2CNCc3sccc32)cc1O` (stereo not drawn), the activation in test [1] was 8.23%. Besides, the Potency entry in test [2] and in test [3] was “inactive” throughout.

In the case of `c1cnc(N2CCN(Cc3ccc4c(c3)OCO4)CC2)nc1`, in test [1], the activation was 8.37% and 9.57%. The Potency result in [2] and in [3] was “inactive” throughout.

Take `c1cc(CN2CCCCC2)cc(OCCCNc2nc3ccccc3s2)c1`: in test [1], the activation is 20.9% and -10.6%. For the same compound, the Potency entry in [2] and in test [3] was “inactive” throughout.

As to `COc1ccccc1CNCCCCCCNCCCCCCCCNCCCCCCNCc1ccccc1OC`, the activation in test [1] is -23.6%. The Potency result in test [2] and in test [3] was “inactive” throughout.

`NCCCNCCCCNCCCN`: the activation in test [1] was -8.4%. The Potency entry in test [2] and in [3] was “inactive” in each case.

For `COc1ccccc1N1CCN(CCN(C(=O)c2ccc(F)cc2)c2ccccn2)CC1`, the activation in test [1] was 5.52%. In addition, the Potency entry in test [2] and in test [3] was “inactive” throughout.

Regarding `CN1CCc2cccc3c2C1Cc1ccc(O)c(O)c1-3` (stereo not drawn), in [1], the activation was 49.9%. In addition, the Potency entry in test [2] and in test [3] was “inactive” throughout.

Take `C=CCn1c(=O)c2c(nc(-c3ccc(S(=O)(=O)O)cc3)n2C)n(C)c1=O`: the activation in test [1] is -9.98%. Besides, the Potency result in [2] and in test [3] was “inactive” in each case.

Turning to `NC(N)=Nc1nc(CSCC/C(N)=N/S(N)(=O)=O)cs1`, the activation in test [1] was -9.6% and 12.2%. Further, the Potency entry in test [2] and in test [3] was “inactive” in each case.

As for `COc1ccc2c(c1OC)C(=O)O[C@@H]2[C@H]1c2c(cc3c(c2OC)OCO3)CCN1C`, in test [1], the Potency was 21.9 µM (active). Also, the Potency entry in test [2] and in test [3] was “inactive” each time.

As for `CC(=O)NCCc1c[nH]c2ccc(O)cc12`, the activation in test [1] was 10.8%. Also, the Potency entry in test [2] and in test [3] was “inactive” throughout.

As to `Cc1ccc(O)c(N=Nc2ccccc2)n1`, in test [1], the activation is 34%. The Potency result in [2] and in test [3] was “inactive” each time.

As for `Brc1ccc([C@H]2CN3CCSC3=N2)cc1`, the activation in test [1] was -4.33% and 7.97%. Further, the Potency result in [2], in test [3], in test [4], in test [5], in test [6] and in [7] was “inactive” in each case. The Potency result in test [8], in test [9] and in [10] was “inactive” throughout.

`OCCN1CCN(CC/C=C2/c3ccccc3Sc3ccc(C(F)(F)F)cc32)CC1`: in test [1], the activation is -48.7%. Further, the Potency entry in test [2] and in test [3] was “inactive” each time.

For `O=C(O)Cc1c[nH]c2ccc(O)cc12`, in test [1], the activation is 8.12%. Further, the Potency result in test [2] and in test [3] was “inactive” in each case.

As for `C1CCc2nnnn2CC1`, in test [1], the activation is -8.09%. Also, the Potency entry in test [2] and in test [3] was “inactive” throughout.

Turning to `Cc1cc(N)c2ccccc2[n+]1CCCCCCCCCC[n+]1c(C)cc(N)c2ccccc21`, the activation in test [1] was 10%. Further, the Potency entry in test [2], in [3], in [4], in [5], in test [11] and in test [6] was “inactive” in each case. Besides, the Potency result in [7], in test [8], in test [9] and in [10] was “inactive” each time.

For `CC(=O)Oc1cc(C(C)C)c(OCCN(C)C)cc1C`, in test [1], the activation is -0.837% and 6.26%. The Potency result in [2] and in [3] was “inactive” in each case.

For `CNCCNS(=O)(=O)c1cccc2cnccc12`, in [1], the activation was -55.4%. Further, the Potency entry in test [2] and in test [3] was “inactive” throughout.

On to `C#CCN(C)CCCOc1ccc(Cl)cc1Cl`, for which the activation in [1] was -2.51% and -6.18%. Also, the Potency result in [2] and in test [3] was “inactive” throughout.
